Results taken from publication PMC4336329 (PLoS ONE, 2015).
Out of some 310,000 compounds screened, about 14,000 (4.5%) showed an effect of 50% or more. The effect is printed as a negative number. Only a selection was taken, and strong results are over-represented in it overall.

Target: human ether-à-go-go-related gene (hERG) potassium channel (human, UniProt Q12809)
Test: primary screen, population patch clamp on CHO cells stably expressing hERG; higher = less effect of the substance
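Note: peak tail current of the secondary pulse compared with the same well before compound.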

Chain of human ether-à-go-go-related gene (hERG) potassium channel (Q12809 whole entry, looked up): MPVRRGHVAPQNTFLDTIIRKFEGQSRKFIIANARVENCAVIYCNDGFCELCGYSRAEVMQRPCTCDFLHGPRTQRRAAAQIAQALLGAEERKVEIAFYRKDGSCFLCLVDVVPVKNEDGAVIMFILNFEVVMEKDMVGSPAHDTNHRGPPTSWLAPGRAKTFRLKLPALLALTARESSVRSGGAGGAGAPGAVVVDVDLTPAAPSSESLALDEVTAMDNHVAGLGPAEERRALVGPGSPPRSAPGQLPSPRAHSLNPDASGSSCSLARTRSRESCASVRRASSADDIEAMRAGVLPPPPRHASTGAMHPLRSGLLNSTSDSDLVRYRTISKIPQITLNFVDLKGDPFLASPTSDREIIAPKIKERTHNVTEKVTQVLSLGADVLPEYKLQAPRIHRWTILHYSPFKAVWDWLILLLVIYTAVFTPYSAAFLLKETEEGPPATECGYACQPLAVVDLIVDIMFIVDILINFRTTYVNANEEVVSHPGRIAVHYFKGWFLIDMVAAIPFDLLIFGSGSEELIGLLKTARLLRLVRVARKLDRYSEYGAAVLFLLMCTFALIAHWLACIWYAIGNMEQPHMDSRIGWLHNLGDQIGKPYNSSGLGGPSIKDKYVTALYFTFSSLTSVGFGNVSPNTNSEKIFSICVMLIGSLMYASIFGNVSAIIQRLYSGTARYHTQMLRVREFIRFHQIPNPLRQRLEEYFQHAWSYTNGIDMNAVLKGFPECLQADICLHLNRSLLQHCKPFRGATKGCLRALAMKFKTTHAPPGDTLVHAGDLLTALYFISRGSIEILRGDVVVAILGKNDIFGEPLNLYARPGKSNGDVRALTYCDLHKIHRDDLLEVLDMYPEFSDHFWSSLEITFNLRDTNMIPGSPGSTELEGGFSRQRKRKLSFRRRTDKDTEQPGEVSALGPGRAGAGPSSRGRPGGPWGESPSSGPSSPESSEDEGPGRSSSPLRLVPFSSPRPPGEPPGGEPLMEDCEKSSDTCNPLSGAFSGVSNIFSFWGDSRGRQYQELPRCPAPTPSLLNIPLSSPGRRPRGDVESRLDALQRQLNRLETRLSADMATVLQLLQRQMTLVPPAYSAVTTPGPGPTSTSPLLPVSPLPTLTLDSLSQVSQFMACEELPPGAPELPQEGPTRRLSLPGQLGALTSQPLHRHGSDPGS

| Structure (SMILES) | hERG current change (%, negative = inhibition) at 10uM [%] |
| --- | --- |
| O=c1c[n+]([O-])c2ccccc2n1OCc1ccccn1 | 18.9 |
| Cc1cccc(NC(=O)c2cnn(-c3ccc(F)cc3)c2C2CCNCC2)c1C.Cl | -9.71 |
| O=C(COC(=O)[C@@H]1CCCN1S(=O)(=O)c1ccc(Cl)cc1)NC1CCS(=O)(=O)C1 (some centres unmarked) | -14.7 |
| CC(=O)N1N=C2C3CCN(CC3)C2C1c1ccc(Br)cc1 (centres unmarked) | 4.62 |
| COc1ccc(CCN(C(=O)c2cccc(F)c2)C2CC(=O)N(c3ccccc3)C2=O)cc1 (centres unmarked) | -38.5 |
| CCn1c(SC)nnc1C1CCN(CC(=O)Nc2ccccc2N2CCOCC2)CC1 | -31 |
| COc1cc(C(=O)NCCN2CCOCC2)cc(OC)c1OC | 8.25 |
| CCOC(=O)c1c(CS(=O)(=O)c2ccccc2)n(C)c2cc(Br)c(O)cc12 | 5.4 |
| N#CCSc1nnc(-c2ccccc2O)n1CCc1ccccc1 | -10.7 |
| O=C(NC(NC(=O)c1c(F)cccc1F)c1ccc([N+](=O)[O-])cc1)c1c(F)cccc1F | -43.8 |
| COc1ccc(OC)c(S(=O)(=O)N(C)CC(=O)N2CCc3ccccc3C2)c1 | -35.1 |
| CCCn1c(N2CCN(C(=O)Nc3ccccc3)CC2)nc2ccccc21 | -35.9 |
| CC1CCCN(C(=O)C2CCN(Cc3ccc4c(c3)OCO4)CC2)C1.O=C(O)C(=O)O (centres unmarked) | -0.604 |
| Cc1ccc(OP(=O)(O)Oc2ccc(C)cc2)cc1 | 2.09 |
| Cc1nc(N)nc(SCc2ccc([N+](=O)[O-])cc2)c1N | -74.6 |
| O=S(=O)(c1ccccc1)N1CCN(C(=S)NCc2ccccc2)CC1 | -50.3 |
| CC(C(=O)NCC(=O)Nc1ccc(F)c(F)c1F)N1CCN(c2ccc(O)cc2)CC1 (centres unmarked) | -6.1 |
| CCCn1c(-c2ccc[nH]c2=O)nc2ccccc21 | 15.6 |
| OCCCNc1nc(-c2ccccc2)c2cc(Cl)ccc2n1 | 3.04 |
| CC[C@@H](C)[C@H](NC(=O)Cc1c(C)c2cc3c(C)coc3c(C)c2oc1=O)C(=O)O | 6.21 |
| N#CCc1ccc(NC(=O)c2ccc(S(=O)(=O)N3CCCC3)cc2)cc1 | 16.9 |
| Cc1ccc(CN2C(=O)C(CC(C)C)Nc3ncnc(N4CCN(c5ccccn5)CC4)c32)cc1.O=C(O)C(F)(F)F (centres unmarked) | -43.3 |
| Nn1c(SCC(=O)NC2CCS(=O)(=O)C2)nnc1-c1cccs1 (centres unmarked) | 16.7 |
| CCOC(=O)c1c(NC(=S)Nc2ccccc2)sc2c1CCN(C)C2 | -74.2 |
| CCOCCCNC(=O)C(NC(=O)c1cnccn1)c1ccc(C)cc1 (centres unmarked) | 30.4 |
| CCOc1ccc(NC(=O)NCc2ccco2)cc1 | 16.4 |
| Cc1ccc(S(=O)(=O)N2CCOCC2)cc1C(=O)NCc1ccccn1 | -0.76 |
| CC(=O)c1ccc(S(=O)(=O)N2CCC(c3nc4ccccc4[nH]3)CC2)cc1 | -54.3 |
| CC(C)CN1CCC(=O)N([C@H](CO)Cc2ccccc2)CC1 | 6.64 |
